Source: PubChem BioAssay (The Scripps Research Institute Molecular Screening Center)
GPR151 ag: activators of human GPR151, primary screen, cell-based, PathHunter beta-arrestin, luminescence | G-protein coupled receptor 151 (Homo sapiens), Q8TDV0 | PathHunter beta-arrestin GPR151 cells | activation, % at 11.2 µM | 1% of 650,000 active; in the data active = activation above about 4.9%
FBW7 activator: FBW7 E3 ligase activators, primary screen, biochemical, AlphaScreen, human. AlphaScreen FBW7–phospho-cyclin E peptide binding, activator screen. normalized activity (activation), % at 26.1 µM. 0.13% of 650,000 active. AID 1259310, 2017; in the data active = normalized activity above about 1.9%;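 note: purified mutant Fbw7 with reduced substrate affinity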
TEAD-YAP inh: TEAD-YAP interaction inhibition, primary screen, TEAD-YAP interaction inhibitor project, luminescence, HEK-TIYL cells. TEAD-Gal4/YAP UAS-luciferase luminescence. AID 1259422, 2018. inhibition, % at 9.12 µM. 1.4% of 640,000 active; in the data active = inhibition above about 32%
MITF primary: MITF inhibitors, primary screen, biochemical, AlphaScreen, human. Microphthalmia-associated transcription factor (Homo sapiens), O75030. AlphaScreen MITF homodimerization, bead proximity signal. inhibition, % at 2.6 µM. AID 1259374, 2018. 0.91% of 650,000 active; in the data active = inhibition above about 50%
GPR151 confirm: GPR151 activators, triplicate retest, confirmation, cell-based, PathHunter beta-arrestin, luminescence | shares compounds with GPR151 ag | GPR151 PathHunter beta-arrestin cells, 90 min; % of EA-reagent control over plate median | activation, % at 11.2 µM | 6,700 tested, under 10 active | AID 1508609, 2020;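 active = mean percent activation across replicates above the confirmation screen cutoff of 4.91%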
GPR119 counter: GPR119 activators in beta-arrestin cells, counter-screen for GPR151 activator project, cell-based, PathHunter beta-arrestin, luminescence, triplicate | shares compounds with GPR151 ag | 90 min; 0 = compound-well median, 100 = enzyme-acceptor control | activation, % at 11.2 µM | 0.3% of 6,700 active;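 active = mean percent activation in the counterscreen above 29.09%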;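 note: counterscreen on off-target GPR119 to flag nonselective hits from the GPR151 activator screen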
Target sequence (Q8TDV5 whole entry, looked up): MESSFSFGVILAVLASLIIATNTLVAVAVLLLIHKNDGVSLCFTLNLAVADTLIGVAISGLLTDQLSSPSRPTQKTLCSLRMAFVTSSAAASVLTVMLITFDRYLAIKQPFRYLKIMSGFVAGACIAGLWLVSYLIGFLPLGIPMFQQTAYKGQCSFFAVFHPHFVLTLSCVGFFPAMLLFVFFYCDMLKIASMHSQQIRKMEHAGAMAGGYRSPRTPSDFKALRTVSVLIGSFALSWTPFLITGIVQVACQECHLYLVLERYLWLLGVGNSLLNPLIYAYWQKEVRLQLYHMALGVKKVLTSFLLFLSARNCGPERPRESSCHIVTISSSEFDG
Each line names hits and unclear results; the compound was inactive in the other large screens (follow-up assays come after a bar, where shown); ! = a repeat was not active. An excerpt weighted towards active compounds, which were near 3.4% of everything screened.

NC(=O)COC(=O)CCN1c2ccccc2Sc2ccccc21	GPR151 ag 9.8 | GPR151 confirm inactive | GPR119 counter inactive
Cc1ccc(N2CC(NC(=O)Nc3ncccc3C)CC2=O)cc1 (stereo not drawn)	GPR151 ag 5.9 | GPR151 confirm inactive | GPR119 counter inactive
CCOc1cccc2cc(-c3csc(Nc4ccccc4C(F)(F)F)n3)c(=O)oc12	GPR151 ag 8.1 | GPR151 confirm inactive | GPR119 counter inactive
c1ccc(-c2ccnc(Nc3ccc(-n4ccnn4)cc3)n2)cc1	none
CC(=O)Nc1cnn(-c2ccc(C(=O)N(C)Cc3ccc(Oc4ccccc4)cc3)cc2)c1	GPR151 ag 8.4 | GPR151 confirm inactive | GPR119 counter inactive
O=C(NCc1ccco1)c1ccc(N2CC3CC(C2)c2cccc(=O)n2C3)c(NC(=O)c2ccc(Br)o2)c1 (stereo not drawn)	none
O=C(NCc1ccccc1)c1nnc(Cc2cccc(Cl)c2)o1	none
O=C(CN1CCCCC1)N/N=C/c1ccccc1O	GPR151 ag 5.8 | GPR151 confirm inactive | GPR119 counter inactive
O=C(NNC1CC(c2ccccc2)=NN1C(=O)c1ccccc1)c1ccccc1 (stereo not drawn)	GPR151 ag 6.5 | GPR151 confirm inactive | GPR119 counter inactive
CCOC(=O)C1=C(c2ccccc2)N=c2s/c(=C\c3c[nH]c4ccccc34)c(=O)n2C1c1c(OC)ccc2ccccc12 (stereo not drawn)	none
Cc1ccn2cc(-c3ccc(NC(=O)c4ccc(Br)cc4)cc3)nc2n1	GPR151 ag 5.8 | GPR151 confirm inactive | GPR119 counter inactive
COc1ccc(NC(=S)N2CCC(N(C)C(C)C)CC2)cc1	GPR151 ag 5.9 | GPR151 confirm inactive | GPR119 counter inactive
CC(=O)N(C)c1ccc(NC(=O)/C=C\C(=O)O)cc1	none
COc1cc(C(=O)Nc2ccc([N+](=O)[O-])cc2)cc(Br)c1OC	GPR151 ag 5.6 | GPR151 confirm inactive | GPR119 counter inactive
CCN(CC)c1ccc(/C=N/N2C(=O)c3ccccc3C2=O)c(O)c1	GPR151 ag 8.3 | GPR151 confirm inactive | GPR119 counter inactive
CC(=O)CSc1nnc(C)n1-c1ccc(N(C)C)cc1	none
CCCCCOC(=O)C1=C(C)NC2=C(C(=O)CCC2)C1c1cc(Br)c(O)c(OCC)c1 (stereo not drawn)	GPR151 ag 5.5 | GPR151 confirm inactive | GPR119 counter inactive
COc1ccc2nc(N3CCC(C(=O)N4CCCC4)CC3)sc2c1	GPR151 ag 6.9 | GPR151 confirm inactive | GPR119 counter inactive
COc1cc(C(=O)n2nc(N)c3cc4ccc(C)cc4nc32)cc(OC)c1OC	GPR151 ag 7.8, TEAD-YAP inh 41 | GPR151 confirm inactive | GPR119 counter inactive
COc1ccc(S(=O)(=O)N2CCN(c3ccccc3OC)CC2)cc1Cl	none
CN(C(=O)CNC(=O)c1ccccc1)C1(C(=O)NC2CCCC2)CCCCC1	none
O=C(CN(Cc1ccc(F)cc1)S(=O)(=O)c1ccccc1)Nc1cccc([N+](=O)[O-])c1	GPR151 ag 5.1 | GPR151 confirm inactive | GPR119 counter inactive
COc1ccc(Cl)cc1NC(=O)c1sc2nc(C)nc(N3CCCCC3C)c2c1C (stereo not drawn)	none
CCOC(=O)c1c(NC(=O)Nc2ccc(Cl)cc2)sc2c1CC(C)(C)OC2	GPR151 ag 5.2 | GPR151 confirm inactive | GPR119 counter inactive
Cn1c(=O)c2c(SCC(=O)O)nc(-c3ccccc3Cl)nc2n(C)c1=O	GPR151 ag 4.9 | GPR151 confirm inactive | GPR119 counter inactive
Cc1cc2ccccc2c(=O)n1CC(=O)N1CCN(Cc2ccc3c(c2)OCO3)CC1	none
O=C1N[C@@H](Cc2c[nH]c3ccccc23)C(=O)N2CCN(C(=O)c3ccc4ccccc4c3)C[C@H]12	none
Cn1nc(CC(=O)Nc2ccccc2Br)c2ccccc2c1=O	none
COc1ccccc1Oc1ccc(N2C(=O)c3cccc([N+](=O)[O-])c3C2=O)cc1	GPR151 ag 8.4 | GPR151 confirm inactive | GPR119 counter inactive
CCOC(=O)C1=C(C)N=c2s/c(=C\c3ccc(-c4ccc(Cl)cc4[N+](=O)[O-])o3)c(=O)n2C1c1ccc(C(C)C)cc1 (stereo not drawn)	none
O=C(O)c1ccc(CN(Cc2ccc(Cl)cc2)C(=S)Nc2ccc(Oc3ccccc3)cc2)cc1	none
CCOc1ccc(-c2cnc(N)n2C)cc1	GPR151 ag 5.4 | GPR151 confirm inactive | GPR119 counter inactive
O=C(N[C@H]1C[C@H]2C(=O)N[C@@H](CO)C(=O)N2C1)OCc1ccccc1	none
CN(C)CCNCCCOc1cccc(Oc2ccccc2)c1	none
c1ccc(Nc2nc(-c3csc4ccccc34)nc3c2ncn3-c2ccsc2)cc1	none
CCCCC1CN(CCC(=O)NCc2c(C)nn(CC)c2C)Cc2ccccc2O1 (stereo not drawn)	GPR151 ag 7.5 | GPR151 confirm inactive | GPR119 counter inactive
CC(=O)C(CC(=O)NC(=O)NC1CCCCC1)C(=O)Nc1ccc(Cl)cc1 (stereo not drawn)	none
Cc1nc2c(-c3ccc(F)cc3)c(C)nn2c(C)c1CC(=O)NCc1cccnc1	none
CN(C)c1ccc(CNC(C)(C)CO)cc1	GPR151 ag 5.1 | GPR151 confirm inactive | GPR119 counter inactive
CCCNc1cc(C)nc(-c2ccc(C(=O)N3CCN(C)CC3)cc2)n1	none
Cc1sc2nc(CSCC(=O)NC3CC3)[nH]c(=O)c2c1C	GPR151 ag 6.1 | GPR151 confirm inactive | GPR119 counter inactive
Cc1ccc(NC(=O)CS(=O)(=O)c2ccccc2)cc1	GPR151 ag 6.1 | GPR151 confirm inactive | GPR119 counter inactive
CC(=O)OCC1=C(C(=O)O)N2C(=O)[C@@H](NC(=O)Cc3cccs3)[C@H]2SC1	GPR151 ag 19! | GPR151 confirm inactive | GPR119 counter inactive
O=c1c(Cl)c(N2CCCCCC2)cnn1C12CC3CC(CC(C3)C1)C2	none
O=C(N1CCCCC1)C12CC3CC(C1)CC(c1ccc([N+](=O)[O-])cc1)(C3)C2	GPR151 ag 6.8 | GPR151 confirm inactive | GPR119 counter inactive
CCC(C)NC(=O)Cn1nc(-c2ccccc2)ccc1=O (stereo not drawn)	GPR151 ag 8.5 | GPR151 confirm inactive | GPR119 counter inactive
CCOC(=O)C1(CCOc2ccccc2)CCN(S(=O)(=O)c2ccccc2F)CC1	none
O=C1CCCN1CCCNc1nc(NCc2cccc(C(F)(F)F)c2)c2ncn(C3CCCCC3)c2n1	GPR151 ag 5.9 | GPR151 confirm inactive | GPR119 counter inactive
